Screening results as filed in PubChem BioAssay.
The sample as a whole holds a higher share of hits than the screen did.
HT1080 IDH1KD tx: kills HT-1080 cells with IDH1 knockdown; 2% of 360,000 active; HT-1080 IDH1 knockdown viability, ATP luminescence, 48 h; Potency, µM (series often up to 46.1 µM), hits mostly cytotoxic
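Luminescent ATP read-out (CellTiter-Glo, 10 min at room temperature) after 48 h compound exposure at 37 °C gave viability of IDH1-knockdown HT-1080 cells. Activity was normalised to DMSO and cell-free wells, then fitted as concentration-response curves.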
TDP1 cell CPT: growth inhibition of DT40 Tdp1-/-;hTDP1 cells with camptothecin (screen for TDP1 inhibitors); chicken DT40 Tdp1-/-;hTDP1 cells + 20 nM CPT, ATP luminescence, 48 h; Potency, µM (top dose mostly 46.2 µM), hits mostly inhibitors; 12% of 420,000 active; AID 686979; note: nearly all actives have a fitted effect of over 55% in size
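Chicken DT40 Tdp1-/- cells complemented with human TDP1, 400 cells/well, exposed to compounds plus 20 nM camptothecin for at least 48 h at 37 C; viability read as ATP content by CellTiter-Glo luminescence.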
DT40 TDP1 no CPT: qHTS for Inhibitors of human tyrosyl-DNA phosphodiesterase 1 (TDP1): qHTS in cells in absence of CPT. DT40 Tdp1-/- hTDP1 cells, no CPT, ATP luminescence, 48 h. Potency, µM (titrated, usually from 46.2 µM), usual class: inhibitors. 15% of 420,000 active; note: nearly all actives have a fitted effect of over 55% in size
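Chicken DT40 Tdp1-/- cells stably complemented with human TDP1 were seeded at 400 cells/well with DMSO in place of 20 nM camptothecin. After compound pinning, cells grew at least 48 hr at 37 °C; viability read by CellTiter-Glo luminescence.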
ALOX12 inh: inhibitors of human 12S-lipoxygenase ALOX12 | P18054 | purified 12hLO, xylenol orange hydroperoxide absorbance | Potency, µM (titrated, usually from 108 µM), usual class: inhibitors | 1.1% of 580,000 active | AID 1671190
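Purified human 12hLO at 150 nM in 25 mM Hepes, 0.01% Triton X-100, pH 7.0, preincubated 15 min at room temperature with compound. Reaction started with 40 uM arachidonic acid, 30 min at room temperature. Hydroperoxide measured by Fe-xylenol orange, 573/405 nm absorbance ratio.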
HT1080-NT tox: kills 2HG-producing HT-1080-NT fibrosarcoma cells; HT-1080-NT fibrosarcoma viability, CellTiter-Glo ATP luminescence, 48 h; Potency, µM (doses to about 46.1 µM), usual class: cytotoxic; 1.6% of 360,000 active; AID 686970;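 note: NT is the 2HG producing partner of a matched IDH1 knockdown line; nearly all actives have a fitted effect of over 55% in size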
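HT-1080-NT; 750 cells/well; 5% FBS RPMI; 48 h compound, 37 degrees C; CellTiter-Glo luminescence; curve fitting and curve-class assignment.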
IL-1B inflam inh: inhibitors of inflammasome signaling (IL-1 beta secretion); THP-1 LPS/ATP IL-1B secretion, AlphaLISA, 16 h; stronger effect = lower value; activity change, % at 57.5 µM; 4.7% of 360,000 active; AID 743279; in the data active = activity change below about -50%; inconclusive = mostly about -30% to -49%
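THP-1 cells pretreated 1 hr with compounds (up to 57.5 uM final), then stimulated with LPS (250 ng/mL final) plus ATP (1.25 mM final); secreted IL-1B measured by AlphaLISA after 16 hr, decreased signal indicating inhibition.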
Hits are given with their value; n = inactive; u = inconclusive; x = no result given; ! = not active in a repeat; [ ] = another dose, or the depositor's remark. Unless noted, calls come from the whole dose curve; as a rule, active = well fitted curve in the direction sought with a large enough effect; inconclusive = small, poorly fitted or top-dose-only effect, or another doubt; inactive = no such curve, though single readings can be large; an effect the other way counts as inactive or inconclusive.

SMILES | HT1080 IDH1KD tx | TDP1 cell CPT | DT40 TDP1 no CPT | ALOX12 inh | HT1080-NT tox | IL-1B inflam inh
Cc1cccc(C(=O)NCc2nnc(SCC(=O)NC(C)(C)C)n2-c2ccccc2)c1 | x | x | x | n | x | x
CN(C)c1ccc(-c2nccc(NCc3cccs3)n2)cc1 | x | 21µM | 23µM | u | x | x
COc1ccc(/C=C/C(=O)c2c(OC)cc(O)cc2OC)cc1 | x | x | x | n | x | x
CCOC(=O)c1c(C)n(C)c2ccc(O)c(CN(CC)CC)c12 | n | u | u | n | n | n
COc1ccc(COc2cc(-c3cccc(OC)c3)nc3ccc(NC(=O)c4ccc(N(C)C)cc4)cc23)cc1 | 6.51µM | 3.66µM | 3.66µM | x | u | n
CC(C)CC(=O)NC(Nc1ccc([N+](=O)[O-])cc1)C(Cl)(Cl)Cl (stereo unspecified) | n | 18µM | 23µM | u | u | n
CN1CCN(c2ccccc2NC(=O)c2ccc(-c3cccc([N+](=O)[O-])c3)o2)CC1 | n | u | 14.6µM | n | n | n
CC(C)NC(=O)N1[C@H](c2cccs2)[C@@H](C)C(=O)[C@@H](C)[C@@H]1c1cccs1 | x | 15µM | u | n | x | x
COc1ccc(CCN2C(=O)c3ccccc3C2c2nnnn2-c2ccc3c(c2)OCCO3)cc1OC (stereo unspecified) | n | n | u | n | n | n
C[C@]1(O)CCN(C(=O)c2ccc3c(c2)CCCC3)C[C@@H]1O | x | x | x | n | x | x
CCN1CCSc2ccc(C(=O)NCc3ccc(F)cc3)cc21 | x | x | x | n | x | x
O=C(c1cc(-c2ccccc2)on1)N(Cc1ccccc1)Cc1ccco1 | x | x | x | n | x | x
C/C(=N\N)c1c(-c2ccccc2)c2cc(C)ccc2[nH]c1=O | n | n | n | n | n | n
O=S(=O)(Cc1ccccc1)NCCCCl | x | x | x | n | x | x
CC(C)(C)c1nnc([C@H]2CCN(C(=O)C3CC3)C2)o1 | x | x | x | n | x | x
O=S(=O)(NCCN1CCOCC1)c1ccc2ccccc2c1 | n | n | u | u | n | n
COc1ccc(C2=NS(=O)(=O)N(C)C(C(=O)N3CCCCC3C)=C2)cc1 (stereo unspecified) | n | u | u | n | n | n
COc1ccc(-c2c(C#N)c(N)nc(Sc3ccc(Cl)cc3)c2C#N)cc1 | n | n | n | u | n | x
S=C(NCCCn1ccnc1)Nc1cccc(Cl)c1 | n | n | n | n | n | n
Cc1cc(C)cc(NC(=O)c2cc3c(cc2C)OCCCO3)c1 | x | x | x | n | x | x
CCN1CCN(c2cc(C)c3cc(NC(=O)c4ccc(C)c(C)c4)ccc3n2)CC1 | n | u | 18µM | n | n | n
Cc1cc(N2CCN(C)CC2)ccc1NC(=O)c1ccc(-c2ccc(Cl)cc2)o1 | 23.1µM | u | u | n | 23.1µM | u
Cc1ccccc1-c1cc2nc(NCCc3ccncc3)n(C)c(=O)c2s1 | u | 16.4µM | 14.6µM | n | u | n
Cc1c(N=Nc2c(-c3ccc([N+](=O)[O-])cc3)[nH]n(C(N)=S)c2=O)cccc1[N+](=O)[O-] | u | 2.9µM | 2.9µM | u | u | u
COc1ccc(/C(N)=N/OC(=O)c2cccs2)cc1OC | n | 11.6µM | u | n | n | u
SMILES | HT1080 IDH1KD tx | TDP1 cell CPT | DT40 TDP1 no CPT | ALOX12 inh | HT1080-NT tox | IL-1B inflam inh
COc1cccc(-c2ccc3ncnc(NCc4ccccc4OC)c3c2)c1 | x | u | 15µM | u | x | x
CCCN1C(=O)CCc2cc(NC(=O)c3ccc(OC(F)(F)F)cc3)ccc21 | x | x | x | n | x | x
CCOc1ccc(C(=O)Nc2cc(-c3nc4cc(OC)ccc4o3)ccc2C)cc1[N+](=O)[O-] | x | x | x | n | x | x
O=C(Nc1ccc(Cl)c(Cl)c1)Nc1ccc(Br)cc1F | 16.4µM | 5.8µM | 11.6µM | u | u | u
CCN1CCN(c2oc(/C=C/c3ccccc3)nc2C#N)CC1 | n | n | n | n | n | n
CN(C)c1ccc(/C=C/c2ccnc3ccc(I)cc23)cc1 | x | 3.2µM | 4µM | x | x | x
CCC(C)[C@H]1COCCS(=O)(=O)N1Cc1ccccc1F (stereo partly specified) | n | u | u | n | n | n
CC(C)N(c1ccccc1)c1ccc(NC(=S)NCCN(C)C)cc1 | 21µM | u | 21µM | n | 16µM | x
